High-throughput results as filed in PubChem.
Hits are enriched below; roughly 9.2% of the tested compounds scored in any of these assays.
LMNA splice mod – modulators of lamin A splicing; AID 1487; HeLa LMNA splicing GFP/RFP minigene ratio, 48 h; 200,000 tested, 0.01% active; Potency, µM (doses to about 46.1 µM), for the others: at the highest dose ratio change, negative = inhibition, most hits filed as inhibitors; active = well fitted inhibition curve with a large enough effect in the signal ratio, with a control signal flat, not every such curve was filed as active; inconclusive = small, poorly fitted or top-dose-only effect, or effect the other way, or a change in a side signal; the % refers to the signal ratio; also: % is scaled to controls: 0 for no effect and ±100 for the full control effect
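S3 HeLa stable clones carrying a lamin A-EGFP splicing minigene plus DsRed2 were seeded at 600 cells/well in Opti-MEM with 2% FBS, pin-dosed and incubated 48 h at 37°C. Acumen cytometry (488 nm) gave the GFP/RFP total-intensity ratio.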
HPGD inh – HPGD (human) dehydrogenase inhibition | P15428 | purified HPGD, NADH fluorescence kinetic, PGE2 substrate | Potency, µM, without a hit: at the highest dose activity change, negative = inhibition, usual class: inhibitors | 150,000 tested, 4.3% active | AID 894; also: % is scaled to controls: 0 for no effect and ±100 for the full control effect
Target sequence (P15428 whole entry, looked up): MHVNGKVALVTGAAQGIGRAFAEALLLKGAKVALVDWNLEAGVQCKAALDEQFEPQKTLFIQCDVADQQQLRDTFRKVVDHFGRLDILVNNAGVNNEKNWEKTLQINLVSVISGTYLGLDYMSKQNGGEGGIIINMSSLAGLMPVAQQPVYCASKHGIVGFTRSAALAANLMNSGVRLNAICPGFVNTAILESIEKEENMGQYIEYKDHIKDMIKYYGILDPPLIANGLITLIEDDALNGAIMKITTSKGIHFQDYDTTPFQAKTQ
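20 nM HPGD preincubated 15 min at room temperature with compound in 50 mM Tris-HCl pH 8, 0.01% Tween 20. Started with 1 mM NAD+ and 30 uM prostaglandin E2; NADH fluorescence (360/450 nm) read 5 times over 30-s intervals, last minus first.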
HTT aggregate – mutant huntingtin aggregation inhibition | PC12 HttQ103-GFP aggregates, Acumen cytometry, 40 h | Potency, µM (highest dose often 46.1 µM), inactives show at the highest dose activity change, negative = inhibition, actives largely listed as inhibitors | 220,000 tested, 1.1% active | AID 1688; active = well fitted curve in the direction sought with a large enough effect; inconclusive = small, poorly fitted or top-dose-only effect, or another doubt; inactive = no such curve, though single readings can be large; an effect the other way counts as inactive or inconclusive; also: % is scaled to controls: 0 for no effect and ±100 for the full control effect; nearly all actives have a fitted effect of over 60% in size
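Ecdysone-promoter PC12 model expressing HTT exon 1 Q103 fused to GFP, induced by tebufenozide at 100 nM final. Compounds titrated; aggregates sized 1–25 µm scored on a 488 nm laser cytometer.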
HTT cytoprotect – Huntington cell model cytoprotection by ATP luminescence; PC12 HTT-Q103 induced, cytoprotection, ATP luminescence, 40 h; Potency, µM (titrated, usually from 56.4 µM), without a hit: cytoprotection (ATP increase), actives largely listed as activators; 230,000 tested, 0.14% active; active = well fitted curve in the direction sought with a large enough effect; inconclusive = small, poorly fitted or top-dose-only effect, or another doubt; inactive = no such curve, though single readings can be large; an effect the other way counts as inactive or inconclusive; also: % of control where 0% means no effect; nearly all actives have a fitted effect of over 45% in size
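Readout: ATPlite luminescence (ATP level). Model: stable PC12, inducible Htt exon1 Q103-GFP. Inducer: tebufenozide, 100 nM final. Compounds: dose series. No G418 in medium.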
KDM4E inh – inhibitors of human JMJD2E histone demethylase. 230,000 tested, 1.6% active. JMJD2E catalytic domain, FDH-coupled NADH fluorescence (FDH is formaldehyde dehydrogenase). Potency, µM (doses to about 57.1 µM), without a hit: top-dose activity change, negative = inhibition, most hits filed as inhibitors. B2RXH2;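 also: 0% = wells with enzyme and -100% = buffer wells without enzyme; nearly all actives have a fitted effect of over 50% in size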
Target sequence (B2RXH2 1-337 limits assumed): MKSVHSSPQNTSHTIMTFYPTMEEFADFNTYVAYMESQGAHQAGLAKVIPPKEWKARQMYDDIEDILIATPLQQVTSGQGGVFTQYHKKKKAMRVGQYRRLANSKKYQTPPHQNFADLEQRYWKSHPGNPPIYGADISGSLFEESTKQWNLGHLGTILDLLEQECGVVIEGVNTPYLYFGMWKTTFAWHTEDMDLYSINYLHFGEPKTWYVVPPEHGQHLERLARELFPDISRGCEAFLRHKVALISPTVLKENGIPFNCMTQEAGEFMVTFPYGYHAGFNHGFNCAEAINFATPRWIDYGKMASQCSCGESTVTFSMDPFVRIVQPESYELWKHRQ
ALDH1A1 inh – inhibitors of human aldehyde dehydrogenase 1A1; Purified ALDH1A1, NADH fluorescence, propionaldehyde substrate; AID 1030; 220,000 tested, 7.3% active; P00352; Potency, µM (series often up to 75.3 µM), for the others: at the top dose activity, negative = inhibition, most hits filed as inhibitors;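 also: plate controls were no enzyme wells and a reference inhibitor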
Starred values were filed as active, the others as inactive; ? = inconclusive; nt = not tested or not shown; ! = a repeat was not active; [ ] = dose if it differs, or a comment. Unless noted, calls follow the shape of the dose curve; as a rule, active = well fitted inhibition curve with a large enough effect (not every such curve was filed as active); inconclusive = small, poorly fitted or top-dose-only effect, or another doubt; inactive = no such curve, though single readings can be large or run the other way. Potency is read from the fitted curve at half-maximal effect.

SMILES	LMNA splice mod	HPGD inh	HTT aggregate	HTT cytoprotect	KDM4E inh	ALDH1A1 inh
O=C1NC(=O)C(=Cc2ccc(-c3cc(Cl)ccc3[N+](=O)[O-])o2)C(=O)N1	?	nt	9%	-20%	-29%	22µM*
Cc1cccc(C(=O)Nc2ccc(Cl)cc2C(=O)c2ccccc2)c1	0%	-15%	2%	-5%	-5%	-7%
CN(C)c1ccc(N=O)cc1	nt	-14%	nt	-88%	nt	0.4µM*
O=C(/C=C/c1ccccc1)C1C(=O)c2ccccc2C1=O	?	-13%	?	-30%[1.9 µM]	?	8%
CC(C)OC(=O)Nc1cccc(Cl)c1	-4%	13µM*	nt	nt	3%	-1%
ClCCCl	nt	-1%	nt	-2%	nt	?
C=C1C/C(=C\C)C(=O)O[C@@H]2CCN3CC=C(COC(=O)[C@]1(C)O)[C@H]23	nt	nt	nt	-37%	nt	nt
CC(=O)c1ccc(OC(C)C)c(Cc2c(O)[nH]c(=S)[nH]c2=O)c1	nt	nt	13%[9.22 µM]	-2%[10 µM]	2%	18µM*
CCc1ccc(/C=C(/C#N)C(N)=S)cc1	?	32µM*	3%	nt	?	32µM*
Cc1nc2cc(C(=O)N3CCC4(CC3)OCCO4)ccc2n1-c1ccc(Br)cc1	5%	8.9µM*	10%	-1%	1%	?
NC[C@H](O)c1cc(O)c(O)cc1F	nt	nt	nt	12%[1.9 µM]	nt	nt
CC1CCCN(C(=O)c2ccc(N3CC4CC(C3)c3cccc(=O)n3C4)c([N+](=O)[O-])c2)C1 (stereo unspecified)	-15%	18µM*	-16%	7%[10 µM]	3%	7.9µM*
CCN(CC)C(=O)c1ccc(NC(=O)COc2ccc([N+](=O)[O-])cc2Cl)cc1	?	0.5µM*	-8%	23%[10 µM]	8%	-14%
CCOc1ccc(/C=C2/C(=O)NC(=O)N(CCc3ccc(F)cc3)C2=O)cc1	-8%	10µM*	-9%	2%[10 µM]	-5%	1.4µM*
COc1cc(/C=N/NP(=S)(c2ccccc2)c2ccccc2)ccc1O	3%	-21%	12%[9.22 µM]	-16%	2%	?
O=C(c1cnn2c(C(F)(F)F)cc(-c3ccccc3)nc12)N1CCC2(CC1)OCCO2	-4%	-13%	21%	2%[10 µM]	-12%	?
ClP(Cl)(Cl)(Cl)Cl	nt	-21%	nt	?	nt	nt
O=c1[nH]c(=S)n(C2CC2)c(O)c1/C=N/Nc1cccc2ccccc12	-10%	nt	2%	-21%[10 µM]	3%	2.5µM*
CCOc1ccc(N2C(=O)NC(=O)/C(=C\c3ccccc3[N+](=O)[O-])C2=O)cc1	nt	nt	-9%[9.22 µM]	9%[10 µM]	-28%	nt
C=CCc1c(C)[nH]c(=S)c(C#N)c1C	8%	4µM*	15%	-19%	?	4.5µM*
COc1ccc(CCNCc2ccncc2)cc1OC	11%	-8%	10%	3%	?	13µM*
Cn1ncnc2c(=O)n(C)c(=O)nc1-2	?	-23%	5µM*	-88%	4µM*	?
C[C@@H]1NCCc2cc(O)c(O)cc21	-12%	-13%	nt	-49%[17.1 µM]	11µM*	11%[20.9 µM]
CCCCN1C(=O)/C(=C/c2ccc(N(C)C)cc2)C(=O)N(Cc2ccco2)C1=O	5%	25µM*	27%	13%	-8%	0.71µM*
Brc1c(NC2=NCCN2)ccc2nccnc12	?	22µM*!	2%	?	20µM*	16µM*!
SMILES	LMNA splice mod	HPGD inh	HTT aggregate	HTT cytoprotect	KDM4E inh	ALDH1A1 inh
Cc1noc(C(=O)Nc2sc3c(c2C#N)CCC3)c1Cl	?	25µM*	?	-143%	?	13µM*
CCN1CCN(c2ncnc3ccc(Br)cc23)CC1	7%	-22%	7.1µM*	15%[0.074 µM]	4%	?
CC[C@@]1(O)C(=O)OCc2c1cc1n(c2=O)Cc2cc3cc(O)ccc3nc2-1	nt	-23%	nt	-286%	14%	-9%
C=CC(=C)C	nt	2%	nt	-14%	nt	17%
COc1cccc(-c2cc(C(F)(F)F)n3nc(C(=O)N4CCC5(CC4)OCCO5)cc3n2)c1	-1%	11µM*	-2%	-14%	-9%	13µM*
COP(=O)(OC)O/C(=C\Cl)c1cc(Cl)c(Cl)cc1Cl	nt	-9%	nt	3%	nt	?
C=CCN1C[C@@H](C)N([C@H](c2ccc(C(=O)N(CC)CC)cc2)c2cccc(OC)c2)C[C@H]1C	nt	nt	nt	5%[1.9 µM]	nt	nt
Nc1nc2c(ncn2[C@@H]2O[C@H](CO)[C@@H](O)[C@@H]2O)c(=[SH+])[nH]1.O=[N+]([O-])c1ccc(O)[c]([Hg])c1	nt	0.025µM*	nt	nt	nt	0.05µM*
O=S1(=O)N(CCN2CC=C(c3c[nH]c4cc(F)ccc34)CC2)c2cccc3c2N1CCC3	?	-20%	nt	3%[1.9 µM]	16µM*	25µM*
Cc1cc(C=C2C(=O)NC(=O)NC2=O)c(C)n1-c1ccc2c(c1)OCO2	-11%	-10%	-10%	40%[10 µM]	-14%	?
COc1cc2c(cc1OC)[C@]13CC[N@+]4(C)CC5=CCO[C@H]6CC(=O)N2[C@@H]1C6[C@@H]5C[C@]34O (stereo partly specified)	nt	-1%	nt	nt	nt	16%[13.5 µM]
Cc1cc[c]([Sb]2[O][C@H]([C@H](O)[C@H](O)C(=O)O)[C@@H](CO)[O]2)cc1	nt	nt	nt	2%[10 µM]	nt	nt
C[N+]1(C)C2CCC1CC(OC(=O)C(CO)c1ccccc1)C2 (stereo unspecified)	?	-8%	-3%	-23%	10µM*!	8%
Oc1cccc(Cl)c1	nt	-7%	nt	9%	nt	2%
CN1CCC(c2c[nH]c3ccccc23)C1 (stereo unspecified)	nt	nt	3%[9.22 µM]	10%[10 µM]	22µM*	nt
COc1cc(C=C2C(=O)NC(=O)NC2=O)ccc1O	nt	nt	-13%[9.22 µM]	1%[10 µM]	-7%	19µM*
C[C@H]1CN(C2CCC(C#N)(c3ccc(F)cc3)CC2)CC[C@@]1(C(=O)O)c1ccccc1 (stereo partly specified)	?	2%	-4%[20.6 µM]	-34%[17.1 µM]	-1%[25.5 µM]	-8%[20.9 µM]
